Experiments:
Assay in all cases: DAPPL (digital affinity profiling via proximity ligation, sequencing); 10 mM Tris-HCl pH 7.5, 50 mM NaCl, 1 mM DTT, 4% glycerol, room temperature, 30 min; GST-TFs on glutathione beads, 16-mer random dsDNA library, 0.1% formaldehyde crosslink after washing; high values mean tight binding
Details in all cases: protein: recombinant; tags: N-terminal GST; dsDNA, one strand shown
FLI1 = target: T1, FLI1 (Homo sapiens, UniProt Q01543 1-452)
T1 sequence: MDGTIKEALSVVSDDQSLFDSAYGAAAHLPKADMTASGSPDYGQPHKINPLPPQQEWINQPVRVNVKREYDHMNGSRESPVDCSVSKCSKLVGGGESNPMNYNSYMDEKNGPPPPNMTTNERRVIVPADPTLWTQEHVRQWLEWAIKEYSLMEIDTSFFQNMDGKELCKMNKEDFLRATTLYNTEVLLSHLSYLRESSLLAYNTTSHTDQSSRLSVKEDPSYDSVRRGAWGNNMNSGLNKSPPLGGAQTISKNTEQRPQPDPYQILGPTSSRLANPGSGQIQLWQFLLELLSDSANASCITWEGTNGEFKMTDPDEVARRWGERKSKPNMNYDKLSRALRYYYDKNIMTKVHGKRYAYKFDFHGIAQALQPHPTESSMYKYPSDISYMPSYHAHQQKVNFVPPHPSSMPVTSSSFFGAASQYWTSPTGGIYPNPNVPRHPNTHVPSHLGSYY
How it was run: (§1)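 Pools were built from human transcription factors expressed in yeast as GST fusions, captured on glutathione beads and DNA-barcoded, along with a tag-only sample. Incubation with 200 nmole of a 16-mer random double-stranded DNA library lasted 30 min at room temperature in Tris/NaCl/DTT/glycerol buffer, and was followed by washing, 0.1% formaldehyde crosslinking, proximity ligation, PCR amplification and Illumina NextSeq500 sequencing. Binding signal is the quotient of each hexamer's read frequency for a factor and its frequency for the tag-only sample.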

ELK1 = target: T2, ELK1 (Homo sapiens, UniProt P19419 1-428)
T2 sequence: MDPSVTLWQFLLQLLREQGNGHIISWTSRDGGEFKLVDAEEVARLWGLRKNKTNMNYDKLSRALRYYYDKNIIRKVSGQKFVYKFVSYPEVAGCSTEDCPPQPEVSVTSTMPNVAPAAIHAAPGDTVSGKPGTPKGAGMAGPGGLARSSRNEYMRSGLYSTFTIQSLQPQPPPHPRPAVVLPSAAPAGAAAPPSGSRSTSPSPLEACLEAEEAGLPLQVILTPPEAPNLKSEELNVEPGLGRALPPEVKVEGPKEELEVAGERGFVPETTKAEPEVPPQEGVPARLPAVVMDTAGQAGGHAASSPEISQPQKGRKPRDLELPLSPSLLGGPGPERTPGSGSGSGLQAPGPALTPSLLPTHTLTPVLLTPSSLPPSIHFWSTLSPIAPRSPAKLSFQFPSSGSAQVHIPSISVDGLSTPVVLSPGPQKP
How it was run: as §1

GABPA = target: T3, GABPA (Homo sapiens, UniProt Q06546 1-454)
T3 sequence: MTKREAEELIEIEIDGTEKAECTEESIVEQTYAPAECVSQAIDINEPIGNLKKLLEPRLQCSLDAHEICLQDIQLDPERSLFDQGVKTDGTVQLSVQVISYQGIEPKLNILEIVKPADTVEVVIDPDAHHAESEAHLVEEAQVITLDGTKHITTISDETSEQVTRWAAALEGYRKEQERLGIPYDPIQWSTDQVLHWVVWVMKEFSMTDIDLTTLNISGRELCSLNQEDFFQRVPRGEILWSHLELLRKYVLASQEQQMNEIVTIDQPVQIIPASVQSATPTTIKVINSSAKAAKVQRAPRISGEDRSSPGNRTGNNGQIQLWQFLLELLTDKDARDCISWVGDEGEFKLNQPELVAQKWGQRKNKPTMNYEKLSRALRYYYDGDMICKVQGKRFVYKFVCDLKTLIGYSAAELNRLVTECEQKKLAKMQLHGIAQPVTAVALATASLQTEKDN
How it was run: as §1

ERG = target: T4, ERG (Homo sapiens, UniProt P11308 1-479)
T4 sequence: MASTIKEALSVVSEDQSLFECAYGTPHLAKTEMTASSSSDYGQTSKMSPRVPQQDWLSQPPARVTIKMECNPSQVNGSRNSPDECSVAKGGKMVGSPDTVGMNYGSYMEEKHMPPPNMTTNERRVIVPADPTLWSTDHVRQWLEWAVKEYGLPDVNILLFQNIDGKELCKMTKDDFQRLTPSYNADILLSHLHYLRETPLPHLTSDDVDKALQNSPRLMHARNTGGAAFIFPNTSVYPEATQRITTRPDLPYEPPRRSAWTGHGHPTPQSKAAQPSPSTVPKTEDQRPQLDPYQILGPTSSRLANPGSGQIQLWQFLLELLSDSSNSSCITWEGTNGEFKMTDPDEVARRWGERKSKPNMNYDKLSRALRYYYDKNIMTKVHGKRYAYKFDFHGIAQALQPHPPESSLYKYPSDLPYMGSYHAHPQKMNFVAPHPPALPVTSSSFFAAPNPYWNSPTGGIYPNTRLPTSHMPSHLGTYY
How it was run: as §1

ELF1 = ELF1 (Homo sapiens, UniProt P32519 1-619)
How it was run: as §1

EHF = target: T5, EHF (Homo sapiens, UniProt Q9NZC4 1-300)
T5 sequence: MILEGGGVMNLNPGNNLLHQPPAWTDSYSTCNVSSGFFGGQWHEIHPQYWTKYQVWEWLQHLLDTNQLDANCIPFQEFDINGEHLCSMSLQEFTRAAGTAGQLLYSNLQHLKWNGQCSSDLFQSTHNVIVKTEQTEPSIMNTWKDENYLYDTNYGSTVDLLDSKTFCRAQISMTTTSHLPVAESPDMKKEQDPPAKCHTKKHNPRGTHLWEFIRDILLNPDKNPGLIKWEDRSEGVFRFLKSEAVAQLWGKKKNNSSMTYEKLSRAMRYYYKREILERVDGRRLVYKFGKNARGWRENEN
How it was run: as §1

SPI1 = SPI1 (Homo sapiens, UniProt P17947 1-270)
How it was run: as §1

SPIB = SPIB (Homo sapiens, UniProt Q01892 1-262)
How it was run: as §1

FEV = target: T6, FEV (Homo sapiens, UniProt Q99581 1-238)
T6 sequence: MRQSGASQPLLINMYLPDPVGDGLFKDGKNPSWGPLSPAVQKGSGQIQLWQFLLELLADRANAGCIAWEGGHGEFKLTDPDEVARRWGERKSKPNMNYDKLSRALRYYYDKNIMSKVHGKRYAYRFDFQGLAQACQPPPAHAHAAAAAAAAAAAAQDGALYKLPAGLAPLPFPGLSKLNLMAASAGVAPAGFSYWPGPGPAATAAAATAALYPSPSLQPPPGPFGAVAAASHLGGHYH
How it was run: as §1

ETV5 = ETV5 (Homo sapiens, UniProt P41161 1-510)
How it was run: as §1

ELF4 = ELF4 (Homo sapiens, UniProt Q99607 1-663)
How it was run: as §1

ETV2 = target: T7, ETV2 (Homo sapiens, UniProt O00321 1-342)
T7 sequence: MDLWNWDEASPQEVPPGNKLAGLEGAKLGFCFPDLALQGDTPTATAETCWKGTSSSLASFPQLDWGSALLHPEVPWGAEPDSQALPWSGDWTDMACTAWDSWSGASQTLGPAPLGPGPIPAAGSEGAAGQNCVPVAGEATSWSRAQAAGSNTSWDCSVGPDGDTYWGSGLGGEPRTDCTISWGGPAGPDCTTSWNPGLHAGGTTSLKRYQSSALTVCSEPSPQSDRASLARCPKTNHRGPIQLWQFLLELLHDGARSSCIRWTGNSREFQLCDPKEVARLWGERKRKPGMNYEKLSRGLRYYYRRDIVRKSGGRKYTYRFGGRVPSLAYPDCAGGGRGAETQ
How it was run: as §1

ELF3 = target: T8, ELF3 (Homo sapiens, UniProt P78545 1-371)
T8 sequence: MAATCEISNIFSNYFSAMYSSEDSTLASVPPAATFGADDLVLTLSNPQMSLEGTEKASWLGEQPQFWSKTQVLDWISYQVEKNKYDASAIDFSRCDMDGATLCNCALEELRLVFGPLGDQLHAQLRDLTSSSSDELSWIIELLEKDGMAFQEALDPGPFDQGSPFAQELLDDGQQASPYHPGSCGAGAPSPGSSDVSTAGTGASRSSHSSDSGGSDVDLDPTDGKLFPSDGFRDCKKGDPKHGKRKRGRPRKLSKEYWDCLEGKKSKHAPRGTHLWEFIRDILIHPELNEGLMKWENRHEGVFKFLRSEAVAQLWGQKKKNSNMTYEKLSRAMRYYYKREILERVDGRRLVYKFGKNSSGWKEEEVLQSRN
How it was run: as §1

ETV1 = ETV1 (Homo sapiens, UniProt P50549 1-477)
How it was run: as §1

ERF = target: T9, ERF (Homo sapiens, UniProt P50548 1-548)
T9 sequence: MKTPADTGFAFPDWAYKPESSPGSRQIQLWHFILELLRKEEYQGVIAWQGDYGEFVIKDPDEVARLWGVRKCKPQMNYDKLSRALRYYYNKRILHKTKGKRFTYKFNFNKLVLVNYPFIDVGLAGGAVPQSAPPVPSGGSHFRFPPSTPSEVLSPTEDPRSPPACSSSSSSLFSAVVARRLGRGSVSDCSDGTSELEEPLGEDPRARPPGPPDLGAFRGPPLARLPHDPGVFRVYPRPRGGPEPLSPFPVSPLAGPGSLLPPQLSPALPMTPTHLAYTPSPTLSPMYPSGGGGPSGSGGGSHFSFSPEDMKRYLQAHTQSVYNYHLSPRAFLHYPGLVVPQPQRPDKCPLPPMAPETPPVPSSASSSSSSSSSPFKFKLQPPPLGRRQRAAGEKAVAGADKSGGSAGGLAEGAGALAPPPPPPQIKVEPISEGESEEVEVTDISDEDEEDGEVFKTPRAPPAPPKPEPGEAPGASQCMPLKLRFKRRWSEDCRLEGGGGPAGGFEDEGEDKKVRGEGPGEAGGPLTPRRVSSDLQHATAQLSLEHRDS
How it was run: as §1

ETV3L = target: T10, ETV3L (Homo sapiens, UniProt Q6ZN32 1-361)
T10 sequence: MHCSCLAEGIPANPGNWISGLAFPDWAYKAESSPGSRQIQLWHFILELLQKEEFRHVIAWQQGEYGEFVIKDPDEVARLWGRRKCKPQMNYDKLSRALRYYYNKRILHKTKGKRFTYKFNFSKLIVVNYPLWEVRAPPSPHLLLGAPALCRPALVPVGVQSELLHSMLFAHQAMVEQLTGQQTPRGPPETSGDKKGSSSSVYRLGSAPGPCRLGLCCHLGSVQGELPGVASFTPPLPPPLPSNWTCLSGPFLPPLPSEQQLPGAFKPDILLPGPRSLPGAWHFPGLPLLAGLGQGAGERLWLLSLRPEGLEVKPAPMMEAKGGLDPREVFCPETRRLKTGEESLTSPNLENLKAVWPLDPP
How it was run: as §1

ETS2 = target: T11, ETS2 (Homo sapiens, UniProt P15036 1-469)
T11 sequence: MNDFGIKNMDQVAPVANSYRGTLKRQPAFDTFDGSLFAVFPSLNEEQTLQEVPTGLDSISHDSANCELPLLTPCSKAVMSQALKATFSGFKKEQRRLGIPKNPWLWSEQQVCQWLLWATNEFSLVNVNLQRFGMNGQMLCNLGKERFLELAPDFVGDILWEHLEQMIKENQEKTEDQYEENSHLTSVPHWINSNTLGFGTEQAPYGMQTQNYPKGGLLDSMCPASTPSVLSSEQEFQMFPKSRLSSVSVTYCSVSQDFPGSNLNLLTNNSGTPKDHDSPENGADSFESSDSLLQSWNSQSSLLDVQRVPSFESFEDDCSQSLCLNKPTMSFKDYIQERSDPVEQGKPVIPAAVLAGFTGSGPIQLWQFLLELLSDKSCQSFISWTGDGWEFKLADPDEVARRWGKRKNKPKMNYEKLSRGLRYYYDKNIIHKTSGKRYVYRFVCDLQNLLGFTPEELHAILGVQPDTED
How it was run: as §1

ETV7 = target: T12, ETV7 (Homo sapiens, UniProt Q9Y603 1-341)
T12 sequence: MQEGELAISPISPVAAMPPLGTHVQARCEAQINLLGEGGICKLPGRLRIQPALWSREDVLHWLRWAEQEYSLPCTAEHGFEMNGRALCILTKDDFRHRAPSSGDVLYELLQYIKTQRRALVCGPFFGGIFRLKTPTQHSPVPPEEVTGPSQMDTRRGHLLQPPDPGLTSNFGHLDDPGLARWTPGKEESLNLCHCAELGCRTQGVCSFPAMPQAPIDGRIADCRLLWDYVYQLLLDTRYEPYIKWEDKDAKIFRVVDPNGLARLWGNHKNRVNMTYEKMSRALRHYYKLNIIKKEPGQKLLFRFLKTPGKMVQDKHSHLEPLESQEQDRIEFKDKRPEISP
How it was run: as §1

ETV3 = target: T13, ETV3 (Homo sapiens, UniProt P41162-2 1-143)
T13 sequence: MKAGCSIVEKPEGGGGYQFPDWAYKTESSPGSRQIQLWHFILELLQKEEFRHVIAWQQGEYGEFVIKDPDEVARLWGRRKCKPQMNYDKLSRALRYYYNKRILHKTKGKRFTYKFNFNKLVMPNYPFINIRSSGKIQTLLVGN
How it was run: as §1

ETV6 = ETV6 (Homo sapiens, UniProt P41212 1-452)
How it was run: as §1

Sequence of ELF4 (Q99607 whole entry): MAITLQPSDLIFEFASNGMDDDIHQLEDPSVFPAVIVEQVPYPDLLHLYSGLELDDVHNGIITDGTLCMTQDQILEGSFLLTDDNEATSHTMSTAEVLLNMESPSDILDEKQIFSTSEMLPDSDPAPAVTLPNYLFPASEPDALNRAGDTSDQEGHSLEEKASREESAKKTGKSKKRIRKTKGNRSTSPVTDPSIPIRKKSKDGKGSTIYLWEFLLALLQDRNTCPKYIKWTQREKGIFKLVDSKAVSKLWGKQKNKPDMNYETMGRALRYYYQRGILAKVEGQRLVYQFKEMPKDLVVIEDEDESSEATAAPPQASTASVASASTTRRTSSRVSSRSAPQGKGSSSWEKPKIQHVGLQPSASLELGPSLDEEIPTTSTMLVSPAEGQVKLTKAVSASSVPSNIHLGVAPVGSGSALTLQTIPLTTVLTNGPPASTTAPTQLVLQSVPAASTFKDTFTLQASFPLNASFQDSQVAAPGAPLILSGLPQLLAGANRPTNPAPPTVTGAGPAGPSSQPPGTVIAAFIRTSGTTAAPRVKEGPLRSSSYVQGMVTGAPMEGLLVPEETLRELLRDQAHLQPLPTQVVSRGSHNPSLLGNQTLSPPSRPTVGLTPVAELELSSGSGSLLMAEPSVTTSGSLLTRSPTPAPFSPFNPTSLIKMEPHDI
Sequence of ETV6 (P41212 whole entry): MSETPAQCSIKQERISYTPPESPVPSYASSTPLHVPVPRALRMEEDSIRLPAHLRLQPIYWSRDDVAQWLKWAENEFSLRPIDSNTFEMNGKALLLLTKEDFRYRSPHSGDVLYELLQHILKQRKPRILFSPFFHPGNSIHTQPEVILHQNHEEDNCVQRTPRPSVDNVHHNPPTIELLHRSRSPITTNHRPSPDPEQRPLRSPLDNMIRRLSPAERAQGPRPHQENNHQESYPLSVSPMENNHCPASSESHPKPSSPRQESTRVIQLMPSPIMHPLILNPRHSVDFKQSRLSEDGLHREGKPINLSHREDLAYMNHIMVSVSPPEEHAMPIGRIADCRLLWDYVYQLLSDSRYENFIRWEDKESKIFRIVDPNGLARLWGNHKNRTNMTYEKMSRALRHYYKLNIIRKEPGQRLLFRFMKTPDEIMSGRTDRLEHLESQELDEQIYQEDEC
Sequence of ELF1 (P32519 whole entry): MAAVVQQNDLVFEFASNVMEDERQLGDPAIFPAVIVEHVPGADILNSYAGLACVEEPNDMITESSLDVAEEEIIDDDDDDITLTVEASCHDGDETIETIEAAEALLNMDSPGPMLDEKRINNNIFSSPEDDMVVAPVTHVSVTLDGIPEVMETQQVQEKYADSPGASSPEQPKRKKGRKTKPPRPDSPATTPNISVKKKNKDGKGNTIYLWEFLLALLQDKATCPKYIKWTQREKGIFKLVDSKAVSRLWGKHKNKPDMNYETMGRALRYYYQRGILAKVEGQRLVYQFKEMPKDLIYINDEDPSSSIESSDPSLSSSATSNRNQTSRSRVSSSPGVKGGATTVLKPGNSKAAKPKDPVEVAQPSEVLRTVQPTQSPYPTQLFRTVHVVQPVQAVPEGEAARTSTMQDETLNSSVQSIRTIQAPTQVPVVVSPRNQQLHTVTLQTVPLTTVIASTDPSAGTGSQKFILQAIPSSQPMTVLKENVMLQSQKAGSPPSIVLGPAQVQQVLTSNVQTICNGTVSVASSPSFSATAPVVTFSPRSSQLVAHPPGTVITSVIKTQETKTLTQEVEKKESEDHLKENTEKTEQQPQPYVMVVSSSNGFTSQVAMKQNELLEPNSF
Sequence of ETV5 (P41161 whole entry): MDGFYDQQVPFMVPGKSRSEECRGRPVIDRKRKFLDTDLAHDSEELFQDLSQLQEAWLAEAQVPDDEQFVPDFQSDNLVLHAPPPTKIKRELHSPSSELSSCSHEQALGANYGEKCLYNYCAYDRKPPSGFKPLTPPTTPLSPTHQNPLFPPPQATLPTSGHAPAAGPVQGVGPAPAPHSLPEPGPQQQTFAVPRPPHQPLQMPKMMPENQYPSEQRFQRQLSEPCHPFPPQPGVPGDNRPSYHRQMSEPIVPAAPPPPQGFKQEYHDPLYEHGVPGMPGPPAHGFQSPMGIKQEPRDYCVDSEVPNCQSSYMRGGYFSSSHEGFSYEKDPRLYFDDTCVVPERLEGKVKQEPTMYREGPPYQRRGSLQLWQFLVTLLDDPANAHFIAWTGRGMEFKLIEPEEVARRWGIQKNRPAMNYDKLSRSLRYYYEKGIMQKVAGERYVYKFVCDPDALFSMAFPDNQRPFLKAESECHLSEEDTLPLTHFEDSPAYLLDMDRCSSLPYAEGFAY
Sequence of SPIB (Q01892 whole entry): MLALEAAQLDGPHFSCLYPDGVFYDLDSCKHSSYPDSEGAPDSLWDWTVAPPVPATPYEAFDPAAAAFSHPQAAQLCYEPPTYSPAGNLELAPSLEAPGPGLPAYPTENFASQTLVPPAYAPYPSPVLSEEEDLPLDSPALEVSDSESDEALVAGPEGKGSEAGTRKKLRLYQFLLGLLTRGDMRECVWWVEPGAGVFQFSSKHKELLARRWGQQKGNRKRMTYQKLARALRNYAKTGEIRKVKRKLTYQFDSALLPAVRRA
Sequence of ETV1 (P50549 whole entry): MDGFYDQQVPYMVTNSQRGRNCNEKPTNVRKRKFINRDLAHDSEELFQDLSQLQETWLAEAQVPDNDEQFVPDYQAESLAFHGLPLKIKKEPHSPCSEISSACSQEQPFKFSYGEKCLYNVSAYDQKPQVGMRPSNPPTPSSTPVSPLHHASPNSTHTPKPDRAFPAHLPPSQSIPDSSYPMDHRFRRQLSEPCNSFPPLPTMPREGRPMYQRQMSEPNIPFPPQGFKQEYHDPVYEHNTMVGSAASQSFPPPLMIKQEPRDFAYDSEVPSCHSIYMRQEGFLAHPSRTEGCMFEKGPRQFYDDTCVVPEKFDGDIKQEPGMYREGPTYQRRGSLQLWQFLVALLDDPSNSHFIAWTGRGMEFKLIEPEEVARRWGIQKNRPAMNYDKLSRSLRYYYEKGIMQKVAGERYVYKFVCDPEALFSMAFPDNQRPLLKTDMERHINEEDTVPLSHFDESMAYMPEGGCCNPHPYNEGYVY

## ACCGCA
FLI1
  binding signal: 1.17 fold enrichment (6-mer frequency, TF over GST control)
ELK1
  binding signal: 1.14 fold enrichment (6-mer frequency, TF over GST control)
GABPA
  binding signal: 1.16 fold enrichment (6-mer frequency, TF over GST control)
ERG
  binding signal: 1.11 fold enrichment (6-mer frequency, TF over GST control)
ELF1
  binding signal: 1.15 fold enrichment (6-mer frequency, TF over GST control)
EHF
  binding signal: 1.23 fold enrichment (6-mer frequency, TF over GST control)
SPI1
  binding signal: 1.2 fold enrichment (6-mer frequency, TF over GST control)
SPIB
  binding signal: 1.16 fold enrichment (6-mer frequency, TF over GST control)
FEV
  binding signal: 1.17 fold enrichment (6-mer frequency, TF over GST control)
ETV5
  binding signal: 1.13 fold enrichment (6-mer frequency, TF over GST control)
ELF4
  binding signal: 1.15 fold enrichment (6-mer frequency, TF over GST control)
ETV2
  binding signal: 1.3 fold enrichment (6-mer frequency, TF over GST control)
ELF3
  binding signal: 1.29 fold enrichment (6-mer frequency, TF over GST control)
ETV1
  binding signal: 1.17 fold enrichment (6-mer frequency, TF over GST control)
ERF
  binding signal: 1.11 fold enrichment (6-mer frequency, TF over GST control)
ETV3L
  binding signal: 1.12 fold enrichment (6-mer frequency, TF over GST control)
ETS2
  binding signal: 1.18 fold enrichment (6-mer frequency, TF over GST control)
ETV7
  binding signal: 1.12 fold enrichment (6-mer frequency, TF over GST control)
ETV3
  binding signal: 1.09 fold enrichment (6-mer frequency, TF over GST control)
ETV6
  binding signal: 1.15 fold enrichment (6-mer frequency, TF over GST control)

Source: paper PMC7862700, “An all-to-all approach to the identification of sequence-specific readers for epigenetic DNA modifications on cytosine”
